Screening data from PubChem BioAssay.
This is one part of a sample in which hits are shown more often than they occur.
RMI FANCM FP – inhibitors of human RMI core complex binding to FANCM MM2. Fluorescence polarization, RMI core complex with F-MM2 peptide; hits give low values. FP signal (polarization) at 33 µM. 70,000 compounds, 0.58% hits; in the data active = FP signal below about 40
A number is an active result; ! = a repeat was not active.

For O=C(CSc1ccc(NC(=O)c2ccccc2)nn1)NCCc1ccccc1 the results were RMI FANCM FP inactive.
For Cc1nc([N+](=O)[O-])cn1CCC(=O)O the results were RMI FANCM FP inactive.
Screening Cc1cc(C(=O)Nc2nnc(-c3ccc4c(c3)OCO4)o2)on1 returned RMI FANCM FP inactive.
For CCCc1c2c(cc3c(=O)cc(C(=O)OCC)oc13)CCCC2 the results were RMI FANCM FP 32.
`CC(C(=O)c1ccc(-c2ccccc2F)cc1)N1CCN(c2ccc(C#N)cc2)CC1` (centres undefined) gave RMI FANCM FP 25!.
Screening O=C(Cc1cc(=O)[nH]c(SCc2ccccc2)n1)N1CCN(c2ccccc2F)CC1 returned RMI FANCM FP inactive.
For O=C(COc1ccc(Oc2ccccc2)cc1)Nc1cccc(C(F)(F)F)c1 the results were RMI FANCM FP inactive.
`Cc1ccc(N2C(=O)C3N=NN(c4ccc(Cl)cc4)C3C2=O)cc1F` (centres undefined) gave RMI FANCM FP inactive.
For O=C(/C=C/c1cccs1)Oc1ccc(Cl)cc1 the results were RMI FANCM FP inactive.
Screening Clc1cccnn1 returned RMI FANCM FP -3.
`O=C1NC(=S)/C(=C/c2cccnc2)S1` gave RMI FANCM FP -19.
`NNC(=O)C1C(C(=O)NN)C1c1ccccc1` (centres undefined) gave RMI FANCM FP inactive.
COc1ccc(C(Nc2cc(C)ccn2)c2c(C)[nH]c3ccccc23)cc1OC (centres undefined) was read as RMI FANCM FP inactive.
Screening COc1ccc(-c2cc(-c3ccc(OC)cc3)c(C#N)c(SCC(=O)Nc3ccc(-c4nc5ccccc5s4)cc3)n2)cc1 returned RMI FANCM FP inactive.
O=C(NC1CCCCC1)c1sccc1S(=O)(=O)N1CCN(c2ccc(Cl)cc2)CC1 was read as RMI FANCM FP inactive.
`COc1ccccc1CNC(=O)Nc1c[nH]c2ccccc12` gave RMI FANCM FP inactive.
CC(=O)OCC(=O)[C@@]1(O)CC[C@H]2[C@@H]3CCC4=CC(=O)CC[C@]4(C)[C@H]3C(=O)C[C@@]21C was read as RMI FANCM FP inactive.
Screening CCCN1CCCc2cc(CCNC(=O)C(=O)Nc3ccccc3OCC)ccc21 returned RMI FANCM FP inactive.
For COC(=O)Cn1c(=NC(=O)c2ccc(F)cc2)sc2cc(OC)ccc21 the results were RMI FANCM FP 28.
`COc1ccc(S(=O)(=O)N2CCCC(C(=O)Nc3cc(C)no3)C2)cc1` (centres undefined) gave RMI FANCM FP inactive.
`O=C(NC1CC(=O)N(c2cccc(F)c2)C1)c1ccc(C(F)(F)F)cc1` (centres undefined) gave RMI FANCM FP inactive.
For CCSc1ccccc1C(=O)Nc1sc(C)c(C)c1C(=O)NC the results were RMI FANCM FP inactive.
`COC(=O)C1=C(NC(=O)c2ccccc2I)CCS1` gave RMI FANCM FP inactive.
Screening N#C/C(=C/C1=Cc2ccccc2OC1)c1nc2ccccc2s1 returned RMI FANCM FP inactive.
Screening COc1ccc(CC(=O)Nc2sc3c(c2-c2nc4ccccc4s2)CCN(C(C)C)C3)cc1 returned RMI FANCM FP inactive.
CC(=O)OCC(=O)[C@@]1(O)CCC2C3CCC4=CC(=O)CC[C@]4(C)C3C(=O)C[C@@]21C (some centres undefined) was read as RMI FANCM FP inactive.
Screening COc1ccccc1CNC(=O)Cc1csc(NC(=O)C2CC2)n1 returned RMI FANCM FP inactive.
For NC(=O)c1c(NC(=O)CS(=O)(=O)c2ccccc2)sc2c1CCN(Cc1ccccc1)C2 the results were RMI FANCM FP 21.
For Cc1cccc(NC(=O)NCCS(=O)(=O)c2c(C)n(Cc3ccc(F)cc3)c3ccccc23)c1 the results were RMI FANCM FP inactive.
Cc1ccc(N=C2C=C(SC#N)C(=O)C(SC#N)=C2)cc1 was read as RMI FANCM FP -16.
CCOC(=O)N1CCc2c(sc(N)c2-c2nc3ccccc3s2)C1 was read as RMI FANCM FP inactive.
N/C(CS(=O)(=O)Cc1ccco1)=N/O was read as RMI FANCM FP inactive.
`CCCC(=O)NCCc1ccc2c(c1)CCCN2CCC` gave RMI FANCM FP inactive.
For Cc1nc(Sc2ccccc2)c2c3c(sc2n1)CCC3 the results were RMI FANCM FP inactive.
COc1ccc(NC(C)=O)cc1NS(=O)(=O)c1cc2c3c(c1)C(C)C(=O)N3CCC2 (centres undefined) was read as RMI FANCM FP inactive.
Cc1c(S(=O)(=O)CCNC(=O)Nc2ccccc2Cl)c2ccccc2n1C was read as RMI FANCM FP inactive.
For CC(=O)C1=CN(c2ccccc2)C=C(C(C)=O)C1c1ccccc1 the results were RMI FANCM FP 19.
